Results filed as inconclusive are left out. A call without a number means that no potency is given here. Active and inactive are the calls of the source. Unless noted, the call rests on the fitted dose curve; in most records, active means well fitted curve in the direction sought with a large enough effect; inconclusive means small, poorly fitted or top-dose-only effect, or another doubt; inactive means no such curve, though single readings can be large; an effect the other way counts as inactive or inconclusive.
Key:
[1] = HPAF-II Cancer Cell Toxicity qHTS against the NCATS CANVASS Library (AID 1347346); further: nearly all actives have a fitted effect of over 55% in size; further: potency means the concentration at half of the fitted maximal effect
Summary of the method: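 1000 HPAF-II cells/well; 4 h pre-incubation; 11-pnt compound titration; 72 h, 37 degrees C/5% CO2; CellTiter-Glo, 15 min RT; luminescence read.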

[2] = SW1088 Cancer Cell Toxicity qHTS against the NCATS CANVASS Library (AID 1347350); further: nearly all actives have a fitted effect of over 75% in size; further: potency means the concentration at half of the fitted maximal effect
Summary of the method: (§1)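 Cells were seeded at 1000 per well, allowed 4 h at 37 degrees C/5% CO2, then pin-treated with an 11-point compound series. After 72 h, viability was read as CellTiter-Glo luminescence following 15min at room temperature.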

[3] = U-118MG Cancer Cell Toxicity qHTS against the NCATS CANVASS Library (AID 1347351); further: series mostly up to about 38 µM
Summary of the method: as §1

[4] = COV-362 Cancer Cell Toxicity qHTS against the NCATS CANVASS Library (AID 1347352); further: series mostly up to about 38 µM
Summary of the method: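 1000 cells/well, 4 h pre-incubation 37 °C/5% CO2; 11-pnt titration; 72 h; CellTiter-Glo 15 min RT, luminescence.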

[5] = A2780 Cisplatin Sensitive Ovarian Cancer Cell Toxicity qHTS against the NCATS CANVASS Library (AID 1347353); further: nearly all actives have a fitted effect of over 60% in size
Summary of the method: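 750 cells/well, 4 h settle; 11-pt cpd titration; 72 h, 37 °C, 5% CO2; ATPLite 10 min RT; luminescence read.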

[6] = SDT Cancer Cell Toxicity qHTS against the NCATS CANVASS Library (AID 1347365);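 further: SDT canine glioma cells 500 per well in 1536 well plates; series mostly up to about 46 µM; nearly all actives have a fitted effect of over 60% in size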
Summary of the method: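 Luminescent ATP read-out (CellTiterGlo) after 72 hr compound exposure of dog glioma SDT cells, 500 per well. Eleven-point titrations; bortezomib titration run alongside as control.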

[7] = Secretion counterscreen for inhibitors of the SERCaMP assay screened against the NCATS CANVASS Library (AID 1347390);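 further: light from luciferase secreted into medium read as a measure of general secretion; series mostly up to about 77 µM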
Summary of the method: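 Counterscreen identifying compounds that disrupt secretion, using SH-SY5Y cells with a constitutively secreted Gaussia luciferase reporter. A 20 h compound exposure (top 77 uM) precedes luminescent detection with coelenterazine.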

[8] = qHTS for activators of Nrf2/ARE signaling pathway screened against the NCATS CANVASS Library (AID 1347391); further: nearly all actives have a fitted effect of over 60% in size
Summary of the method: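 HepG2 ARE-bla; cpd 11-pt qHTS, 16 h 37C/5% CO2; CCF4 substrate 2 h RT; read ex 405 / em 460 + 530 nm. Viability by CellTiter-Glo luminescence, 30 min RT.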

[9] = Vero-766 cells viability qHTS against the NCATS CANVASS Library: Counterscreen for Zika virus inhibition assay (AID 1347394); further: nearly all actives have a fitted effect of over 60% in size; further: potency means the concentration at half of the fitted maximal effect
Summary of the method: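 This cytotoxicity counterscreen uses African green monkey Vero 766 cells in the absence of Zika virus. Compounds are incubated with cells for 72 h, and ATP-based luminescence reports viability.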

[10] = qHTS to identify inhibitors of the type 1 interferon - major histocompatibility complex class I in skeletal muscle: primary screen against the NCATS Mechanism Interrogation Plate v5.0 (MIPE) Libary (AID 1347411); further: nearly all actives have a fitted effect of over 65% in size; further: potency means the concentration at half of the fitted maximal effect
Summary of the method: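 HLA-B HiBit myoblasts, dexamethasone-free medium + 4 ng/ml IFN-b, 24 h compound, 11-pt 1:3 from 46 uM final. Readout: Nano-Glo HiBiT lytic luminescence after 10 min lysis, RT.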

[11] = Cytotoxicity counterscreen for inhibitors of SARS-CoV-2 cell entry (AID 1645845; calls by dose curve; further: nearly all actives have a fitted effect of over 50% in size; further: potency means the concentration at half of the fitted maximal effect); conditions: outcome: dose series up to 57.1 µM unless noted
Summary of the method: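 After a 15 min room-temperature ATPLite 1step step, luminescence reflected ATP remaining in HEK293-ACE2 cells exposed to compound for 1 h plus 48 h at 37 C, with percent activity set by cell and no-cell controls.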

Question: Which results are given for `O[C@H]1C=C[C@@]23CCN(Cc4cc5c(cc42)OCO5)[C@@H]3C1`?
Answer: Potency [1]: inactive; Potency [2]: inactive; Potency [3]: inactive; Potency [4]: inactive; Potency [5]: inactive; Potency [6]: inactive; Potency [7]: inactive; Potency [8]: inactive; Potency [9]: inactive

Question: Which Potency [1] does the source give for `CC[C@]12C=CCN3CC[C@]4(C(=C(C(=O)OC)C1)Nc1ccccc14)[C@@H]32` here?
Answer: inactive

Question: And the Potency [2]?
Answer: inactive

Question: What about the Potency [3] of the same compound?
Answer: inactive

Question: And the Potency [4]?
Answer: inactive

Question: What about the Potency [5] of the same compound?
Answer: inactive

Question: And the Potency [7]?
Answer: inactive

Question: And the Potency [8]?
Answer: inactive

Question: What about the Potency [9] of the same compound?
Answer: inactive

Question: For `CO[C@@]12c3c(C)cc(O)c4c(=O)occ(c34)C(=O)[C@@H]1[C@]13COC(=O)c4c(O)cc(C)c(c41)C(=O)[C@H]2[C@@H]3OC(C)=O`, which Potency [2] is on record?
Answer: 18800 nM (active)

Question: And the Potency [3]?
Answer: inactive

Question: What about the Potency [4] of the same compound?
Answer: inactive

Question: What about the Potency [6] of the same compound?
Answer: inactive

Question: And the Potency [9]?
Answer: inactive

Question: What does the source list for `C/C=C/[C@@H]1[C@H]2C[C@@H](C)CC[C@@H]2C(C)=C[C@H]1C(=O)c1c(O)c(-c2ccc(O)cc2)c[nH]c1=O`?
Answer: Potency [1]: 13300 nM (active); Potency [2]: 6680 nM (active); Potency [3]: inactive; Potency [7]: inactive; Potency [9]: 18600 nM (active)

Question: With `CC(=O)OC[C@H]1O[C@@H]([S-])[C@H](OC(C)=O)[C@@H](OC(C)=O)[C@@H]1OC(C)=O.CC[PH+](CC)CC.[Au]` as the compound, how does the Potency [10] read?
Answer: 1170 nM (active)

Question: For `CN1C(=O)[C@@H](NC(=O)[C@H](CCC(F)(F)F)[C@H](CCC(F)(F)F)C(N)=O)N=C(c2ccccc2)c2ccccc21`, which Potency [10] is on record?
Answer: inactive

Question: And the Potency [11]?
Answer: inactive

Question: For `C/C=C(\C)C(=O)N[C@@H](c1ccccc1)[C@@H](O)C(=O)O[C@H]1C[C@@]2(O)[C@@H](OC(=O)c3ccccc3)[C@@H]3[C@]4(OC(C)=O)CO[C@@H]4C[C@H](O)[C@@]3(C)C(=O)[C@H](OC(C)=O)C(=C1C)C2(C)C`, which Potency [10] is on record?
Answer: inactive

Question: And the Potency [11]?
Answer: inactive

Question: With `COc1cc(C)[nH]c(=O)c1CNC(=O)c1c(C)n([C@H](C)C2CCN(CC(F)(F)F)CC2)c2ccccc12` as the compound, how does the Potency [10] read?
Answer: inactive

Question: And the Potency [11]?
Answer: inactive

Question: With `CC1(C)CC[C@]2(NC(=O)C(C)(F)F)CC[C@]3(C)[C@H](C(=O)C=C4[C@@]5(C)C=C(C#N)C(=O)C(C)(C)[C@@H]5CC[C@]43C)[C@@H]2C1` as the compound, how does the Potency [10] read?
Answer: 1310 nM (active)

Question: What does the source list for `CC(C)(NC(=O)O[C@@H]1CN2CCC1CC2)c1csc(-c2ccc(F)cc2)n1`?
Answer: Potency [10]: inactive; Potency [11]: inactive

Question: For `CC(C)(O)/C=C\C(=O)[C@](C)(O)[C@H]1[C@H](O)C[C@]2(C)[C@@H]3CC=C4[C@@H](C=C(O)C(=O)C4(C)C)[C@]3(C)C(=O)C[C@@]12C`, which Potency [10] is on record?
Answer: 3300 nM (active)

Question: For `COC12C(COC(N)=O)C3=C(C(=O)C(C)=C(N)C3=O)N1CC1C2N1C` (stereo not drawn), which Potency [10] is on record?
Answer: inactive

Question: What about the Potency [11] of the same compound?
Answer: inactive

Question: For `C[C@@]12OC(=O)[C@]1([C@@H](O)[C@@H]1C=CCCC1)NC(=O)[C@@H]2CCCl`, which Potency [10] is on record?
Answer: 29.4 nM (active)

Question: With `CO/C1=C/C(C)=C\[C@@H](C)[C@@H](O)[C@@H](C)C/C(C)=C\C=C/[C@H](OC)[C@@H]([C@@H](C)[C@@H](O)[C@H](C)[C@@]2(O)C[C@@H](O)[C@H](C)[C@@H](C(C)C)O2)OC1=O` as the compound, how does the Potency [10] read?
Answer: inactive

Question: What about the Potency [11] of the same compound?
Answer: 1580 nM (active)

Question: With `Cc1c(N)nc([C@H](CC(N)=O)NC[C@@H](N)C(N)=O)nc1C(=O)N[C@H](C(=O)N[C@@H](C)[C@H](O)[C@@H](C)C(=O)N[C@@H](C(=O)NCCc1nc(-c2nc(C(=O)NCCC[S+](C)C)cs2)cs1)[C@@H](C)O)C(O[C@H]1O[C@H](CO)[C@H](O)[C@@H](O)[C@H]1O[C@H]1O[C@H](CO)[C@@H](O)[C@H](OC(N)=O)[C@@H]1O)c1cnc[nH]1` (stereo partly drawn) as the compound, how does the Potency [10] read?
Answer: inactive

Question: What about the Potency [11] of the same compound?
Answer: inactive

Question: For `C[C@@H]1CC[C@@]2(OC1)O[C@H]1C[C@H]3[C@@H]4CC=C5C[C@@H](O[C@@H]6O[C@H](CO)[C@@H](O[C@@H]7O[C@@H](C)[C@H](O)[C@@H](O)[C@H]7O)[C@H](O)[C@H]6O[C@@H]6O[C@@H](C)[C@H](O)[C@@H](O)[C@H]6O)CC[C@]5(C)[C@H]4CC[C@]3(C)[C@H]1[C@@H]2C`, which Potency [11] is on record?
Answer: inactive

Question: For `COC(=O)[C@@]12OC[C@]34[C@H]([C@@H](O)[C@@H]1O)[C@@]1(C)CC(=O)C(O)=C(C)[C@@H]1C[C@H]3OC(=O)[C@H](OC(=O)/C=C(\C)C(C)C)[C@@H]24`, which Potency [10] is on record?
Answer: 65.8 nM (active)

Question: Which results are given for `Cn1c(/C=C/CO)c(CO)c2c1C(=O)C=C(N1CC1)C2=O`?
Answer: Potency [10]: inactive; Potency [11]: inactive

Question: What does the source list for `CC(=O)O[C@@]12CO[C@@H]1C[C@H](O)[C@@]1(C)C(=O)[C@H](O)C3=C(C)[C@@H](O)C[C@@](O)([C@@H](OC(=O)c4ccccc4)[C@H]21)C3(C)C`?
Answer: Potency [10]: inactive; Potency [11]: inactive

Question: What does the source list for `C=C[C@H]1CN2CCC1C[C@@H]2[C@@H](O)c1ccnc2ccccc12` (stereo partly drawn)?
Answer: Potency [10]: inactive; Potency [11]: inactive
